Screening results from PubChem BioAssay.
Shown are actives, neighbours in structure and some others; about 10% of the full set was active somewhere.
BAZ2B inh: blocks human BAZ2B | hit rate 4.4% among 360,000 | Potency, µM (series often up to 114 µM), without a hit: at the highest dose activity change, negative = inhibition, actives largely listed as inhibitors | AlphaScreen BAZ2B-H3K14Ac peptide displacement | Q9UIF8; further: potency means the concentration at half of the fitted maximal effect; on the % scale 0 is the no-effect control and ±100 the full control effect; nearly all actives have a fitted effect of over 60% in size
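Complex of BAZ2B and biotin-H3K14Ac (50 nM apiece) forms over 30 min at RT, then faces library compounds up to 110 uM for another 30 min; AlphaScreen beads added, 20 min dark incubation, luminescence read.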
JMJD2A Tudor: inhibitors of human JMJD2A Tudor domain; AlphaScreen JMJD2A-Tudor / H3K4me3 peptide binding; hit rate 4.4% among 390,000; AID 504339; O75164; Potency, µM (doses to about 114 µM), for the others: at the highest dose activity change, negative = inhibition, actives largely listed as inhibitors; further: potency means the concentration at half of the fitted maximal effect; on the % scale 0 is the no-effect control and ±100 the full control effect; nearly all actives have a fitted effect of over 50% in size
Target sequence (O75164 whole entry, looked up, the tested form may be a part): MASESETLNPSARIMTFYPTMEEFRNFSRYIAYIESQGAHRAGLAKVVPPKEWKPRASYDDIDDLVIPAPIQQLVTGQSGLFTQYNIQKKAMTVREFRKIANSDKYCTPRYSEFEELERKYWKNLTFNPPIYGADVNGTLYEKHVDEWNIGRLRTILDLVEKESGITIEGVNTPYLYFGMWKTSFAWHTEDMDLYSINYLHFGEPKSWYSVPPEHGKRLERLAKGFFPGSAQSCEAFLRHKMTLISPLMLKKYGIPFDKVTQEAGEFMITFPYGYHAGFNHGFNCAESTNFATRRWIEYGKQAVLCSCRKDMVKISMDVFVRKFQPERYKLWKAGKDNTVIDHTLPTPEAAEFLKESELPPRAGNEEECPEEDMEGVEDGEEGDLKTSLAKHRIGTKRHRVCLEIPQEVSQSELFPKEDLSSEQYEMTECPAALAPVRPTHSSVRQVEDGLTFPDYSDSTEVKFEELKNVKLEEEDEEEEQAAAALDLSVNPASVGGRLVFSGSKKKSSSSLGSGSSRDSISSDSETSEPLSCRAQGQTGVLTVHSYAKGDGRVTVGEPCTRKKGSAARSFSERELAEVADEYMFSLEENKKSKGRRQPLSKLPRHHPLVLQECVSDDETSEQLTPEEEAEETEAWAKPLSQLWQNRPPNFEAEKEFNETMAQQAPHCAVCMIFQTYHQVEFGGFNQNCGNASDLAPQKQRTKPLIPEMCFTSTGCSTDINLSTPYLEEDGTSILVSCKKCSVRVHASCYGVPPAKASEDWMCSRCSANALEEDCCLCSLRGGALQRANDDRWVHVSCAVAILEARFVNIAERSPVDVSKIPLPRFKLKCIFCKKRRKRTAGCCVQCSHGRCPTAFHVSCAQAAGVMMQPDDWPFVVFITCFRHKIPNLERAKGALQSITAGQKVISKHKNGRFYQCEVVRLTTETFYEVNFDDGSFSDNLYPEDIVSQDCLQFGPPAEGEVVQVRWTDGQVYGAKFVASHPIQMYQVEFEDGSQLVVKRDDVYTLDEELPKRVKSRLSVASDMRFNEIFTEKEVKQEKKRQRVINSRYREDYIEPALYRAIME
HP1b chromo inh: blocks HP1-beta chromodomain binding to methylated histone tails. P83916. AlphaScreen HP1-beta / biotin-H3K9me3 peptide binding. Potency, µM (top dose mostly 114 µM), for the others: at the highest dose activity change, negative = inhibition, most hits filed as inhibitors. hit rate 0.56% among 390,000. AID 540317; further: potency means the concentration at half of the fitted maximal effect; nearly all actives have a fitted effect of over 70% in size
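Compound inhibition of the preformed complex between 50 nM HP1-beta and 50 nM biotinylated H3K9me3 peptide was read by AlphaScreen. Buffer was PBS pH 7.4 with 0.01% Tween-20. Incubations ran 30 min at room temperature, with 10 ug/mL donor/acceptor beads.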
Six1-Eya2 blk: blocks human Six1 binding to Eya2; Q15475+O00167; AlphaScreen GST-Six1/His-Eya2 binding, biochemical; active compounds read low; activity change, % (test concentration not listed); hit rate 0.56% among 360,000; in the data active means activity change below about -65%; inconclusive means mostly about -30% to -63%; further: on the % scale 0 is the no-effect control and ±100 the full control effect
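AlphaScreen with GST-Six1 and His-Eya2 (5X mix: 250 nM and 500 nM), glutathione donor and nickel acceptor beads; buffer 50 mM Tris pH 8.0, 300 mM NaCl, 1 mM TCEP; 1 h at 37 C in the dark.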
CtBP-E1A inh: inhibitors of CtBP/E1A interaction. AlphaScreen GST-E1A/His-CtBP binding, 1536-well; active compounds read low. activity change, % (no concentration beside the values). hit rate 0.49% among 340,000. AID 651724; in the data active means activity change below about -65%; inconclusive means mostly about -30% to -63%; further: on the % scale 0 is the no-effect control and ±100 the full control effect
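GST-E1A and His-tagged CtBP (125 nM each as 5X stock) were preincubated with pin-transferred compound for 2 h at 37 °C in the dark, then glutathione donor and nickel acceptor beads were added for 1 h before AlphaScreen reading.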
G9a block: blocks human histone lysine methyltransferase G9a. G9a H3K9 monomethylation, AlphaScreen, 2 h. Potency, µM (highest dose often 102 µM), inactives show at the highest dose activity, negative = inhibition, actives largely listed as inhibitors. hit rate 8.8% among 350,000. AID 504332; further: potency means the concentration at half of the fitted maximal effect; on the % scale 0 is the no-effect control and ±100 the full control effect; nearly all actives have a fitted effect of over 75% in size
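AlphaScreen detection with an anti-monomethyl H3K9 antibody quantified product after a 2 h room-temperature reaction containing 500 nM biotinylated H3K9 peptide, 20 µM SAM and 20 nM enzyme, which had been preincubated 15 min with compound.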
* = called active by the depositor; ? = inconclusive; / = no result shown; [ ] = dose if it differs, or a comment. Unless noted, the call rests on the fitted dose curve; in most records, active means well fitted inhibition curve with a large enough effect; inconclusive means small, poorly fitted or top-dose-only effect; inactive means no such curve, though single readings can be large or run the other way.

SMILES | BAZ2B inh | JMJD2A Tudor | HP1b chromo inh | Six1-Eya2 blk | CtBP-E1A inh | G9a block
Cc1ccsc1CCN1C(=O)N(c2ccccc2)C(=O)C1CC(=O)Nc1ccc(F)cc1 (stereo unspecified) | -12% | -13% | 43% | / | / | 9%[59 µM]
CC(COc1ccc(/C=C/c2ccccc2)cc1)[N+](C)(C)C (stereo unspecified) | 4% | -25% | 27% | -5 | 1 | 4µM*
COc1ccc(NC(=O)COC(=O)c2cc3c(s2)CCC3)cc1 | 79µM* | ? | ? | -17 | 8 | 10%[12.7 µM]
C#CCOCCOCCOCCNc1nc(N2CCN(C(=O)[C@H]([C@@H](C)CC)n3cc([C@@H](N)CC(C)C)nn3)CC2)nc(N2CCN(C(=O)[C@H]([C@@H](C)CC)n3cc([C@@H](N)CC(C)C)nn3)CC2)n1 | 79µM* | ? | 6% | -7 | -11 | ?
NC1(C(=O)O)CSSC1 | / | 89µM* | ? | -88* | 0 | /
Cc1cc(C)n(-c2ccc(C(=O)Nc3cccc([N+](=O)[O-])c3)cc2)n1 | -3% | -8%[11.4 µM] | -10% | -12 | / | 1%
Cc1ccc(/C=N/NC(=O)Cn2nnc(N)n2)o1 | -3% | -8% | 28% | -12 | 3 | 45µM*
CC(C)CCn1nnnc1CN1CCN(C(=O)c2ccco2)CC1 | -3% | ? | 9% | 15 | -24 | 50µM*
COc1ccccc1OCCOc1ccc(/C=C2/C(=N)N3OC(C)=CC3=NC2=O)cc1OC | -26% | -36% | 11% | 3 | 0 | 71µM*
CC(C)(C)c1nn(-c2ccccc2)c2[nH]c(=O)c(CNc3ccc4c(c3)OCCO4)cc12 | 1.1µM* | 40µM* | ? | ? | 3 | 35µM*
CCOCCCNC(=O)c1cc2c(s1)-c1ccccc1SC2 | 3% | -3% | 15% | -5 | 4 | 10µM*
Cc1ccc(S(=O)(=O)NC(=O)c2ccc(-c3ccc(-c4ccccc4)cc3)o2)c(C)c1 | ? | / | / | / | / | 40µM*
COc1ccc(Cc2nnc(SCC(=O)N3CCCCC3)o2)cc1 | -21% | -19% | -39% | -16 | / | 71µM*
C=C(C)c1cc2c(s1)c1cnn(Cc3ccccc3F)c(=O)c1n2C | / | -22% | / | / | / | /
Cc1ccc(N2C(=O)CC(Sc3cccs3)C2=O)cc1 (stereo unspecified) | 3% | -5% | 47% | -2 | / | 35µM*
CCOC(=O)N1CCc2c(sc(NCc3ccc(N(C)C)cc3)c2C(=O)Nc2ccccc2OCC)C1 | 8.9µM* | 13µM* | ? | / | / | 3.2µM*
O=C1NC(=Nc2ccc(Cl)cc2)/C(=C/c2ccco2)S1 | 50µM* | 11µM* | -1% | -10 | 5 | 3.2µM*
CC1CC(C)CN(CCCNC(=O)c2nn(C)c3c2CS(=O)(=O)c2ccccc2-3)C1 (stereo unspecified) | -17% | 0% | 21% | 0 | 0 | 2%
CCC(C)(C)c1ccc2c(c1)C(=O)c1ccccc1C2=O | 32µM* | 32µM* | ? | ? | -27 | ?
COc1cccc(C2C(C(=O)c3cccs3)=C(O)C(=O)N2c2cc(C)on2)c1 (stereo unspecified) | ? | -4% | 30% | 1 | -1 | ?
O=C(Cn1ncc2c(=O)oc3ccccc3c21)Nc1cc(F)ccc1F | -32% | -8% | 24% | / | / | -15%[59 µM]
CCc1nc2oc3ccccc3c(=O)c2c(=O)n1Cc1ccccc1 | -1% | -15% | 33% | -5 | -16 | ?
CC(C)COc1cccc(C(=O)Nc2cc(S(=O)(=O)N3CCOCC3)ccc2N2CCCC2)c1 | / | -35% | ? | -19 | 11 | /
COc1ccc(-c2csc(NC(=O)c3ccccc3NS(=O)(=O)c3ccc(C)cc3)n2)cc1 | 35µM* | ? | ? | -12 | -13 | ?
COc1ccc(S(=O)(=O)N(C)C)cc1NC(=O)CCNC(=O)c1ccco1 | 4% | -4% | 6% | -5 | 1 | 15%
SMILES | BAZ2B inh | JMJD2A Tudor | HP1b chromo inh | Six1-Eya2 blk | CtBP-E1A inh | G9a block
COc1cc(Br)c(-c2sc(Nc3ccccc3)n[n+]2-c2ccc(F)cc2)cc1OC | ? | 79µM* | -5% | -13 | / | ?
Nc1nc(SCc2ccccc2)sc1C(=O)N1CCCCC1 | / | / | / | -11 | -8 | /
CC(=O)N1CSCC1C(=O)NNS(=O)(=O)c1ccccc1 (stereo unspecified) | 5% | 25µM* | 4% | -2 | 1 | 15%
COc1ccc(Cn2c(=O)c3oc4ccccc4c3n(Cc3ccccc3)c2=O)cc1 | -1% | -4% | 28% | / | / | 2%[59 µM]
CN(C)S(=O)(=O)c1ccc(NC(=O)COc2ncnc3c2cnn3-c2ccccc2)cc1 | 6% | -24% | 10% | 4 | 1 | ?
O=C(CN1C(=O)C2(SCC(=O)N2c2ccc(F)cc2)c2ccccc21)NC1CCCCC1 (stereo unspecified) | 2%[57.1 µM] | -5% | 32% | / | / | -10%[59 µM]
CCCOc1ccc(NC(=O)CC2C(=O)N(c3ccccc3)C(=O)N2Cc2ccc(F)cc2)cc1 (stereo unspecified) | -8% | -14% | 11% | / | / | -11%[59 µM]
COc1ccc(C(=O)NNC(=S)NC(=O)/C=C/c2cccs2)cc1 | -6% | -22% | 11% | -1 | 3 | 3%
CC1Cc2ccccc2N1C(=O)CSc1ccccc1 (stereo unspecified) | 50% | 29% | 52% | 10 | 17 | 78%[59 µM]
Cn1cncc1CNc1ncnc2ccc(-c3ccc4c(c3)OCO4)cc12 | / | 56µM* | / | / | / | /
CCN1CCC(N(Cc2cccc(OC)c2)C(=O)Nc2cccc(C(F)(F)F)c2)CC1 | -3% | -19% | 1% | / | / | -6%[59 µM]
COc1cc(NC(=S)N2CCCC2)cc(OC)c1 | 2% | 6% | 80% | 4 | 1 | /
Cc1ccc(NC(=O)CN2C(=O)S/C(=C\c3ccc(-c4cccc(C(=O)O)c4C)o3)C2=O)cc1C | 16µM* | 18µM* | 35µM* | -3 | 0 | 18µM*
COc1ccc(NC(=O)CC2C(=O)N(c3ccccc3)C(=O)N2CCc2sccc2C)cc1 (stereo unspecified) | -11% | -12% | 45% | / | / | 2%[59 µM]
CN=C(N)NCCCC(N)C(=O)O (stereo unspecified) | / | / | / | / | / | 9%[12.7 µM]
CCOC(=O)c1ccc(Nc2c(-c3cccc(O)c3)nc3nc[nH]n23)cc1 | -31% | -34% | 13% | / | / | ?
Cc1ccc(S(=O)(=O)/N=C2/NC(=O)/C(=C/c3ccccn3)S2)cc1 | -10% | -6% | 18% | 5 | 0 | 56µM*
COc1ccc(Cl)cc1NC(=O)Cn1nc(Cc2ccncc2)c2ccccc2c1=O | -21% | -18% | 80% | / | / | -39%[59 µM]
COc1ccc(CCNC(=O)c2c(C)oc3ncnc(N4CCOCC4)c23)c(OC)c1 | 5%[57.1 µM] | -9% | 26% | / | / | -4%[59 µM]
CCn1c2ccccc2c2nnc(SC3CCOC3=O)nc21 (stereo unspecified) | / | -6% | 83% | / | / | /
